From PubChem BioAssay AID1851 (National Center for Advancing Translational Sciences (NCATS), 2009)
Screen size: about 16,000 compounds; about 5,100 (32%) were called active. Not shown: some 25% with an inconclusive outcome. The list shows a part of the results. Values without a mark were called inactive. Calls follow the shape of the dose curve; as a rule, active = well fitted curve in the direction sought with a large enough effect; inconclusive = small, poorly fitted or top-dose-only effect, or effect the other way; inactive = no such curve, though single readings can be large or run the other way.

Each molecule was assayed against Cytochrome P450 3A4 (Homo sapiens) (UniProt P08684) (assay: Cytochrome panel assay with activity outcomes). Details: recombinant CYP, pro-luciferin dealkylation, luminescence, p450-cyp3a4; series mostly up to 57.1 µM; activity, negative = inhibition: at the top concentration.
% is scaled to controls: 0 for no effect and ±100 for the full control effect.

Cytochrome P450 3A4 (Homo sapiens), sequence (P08684 whole entry, looked up): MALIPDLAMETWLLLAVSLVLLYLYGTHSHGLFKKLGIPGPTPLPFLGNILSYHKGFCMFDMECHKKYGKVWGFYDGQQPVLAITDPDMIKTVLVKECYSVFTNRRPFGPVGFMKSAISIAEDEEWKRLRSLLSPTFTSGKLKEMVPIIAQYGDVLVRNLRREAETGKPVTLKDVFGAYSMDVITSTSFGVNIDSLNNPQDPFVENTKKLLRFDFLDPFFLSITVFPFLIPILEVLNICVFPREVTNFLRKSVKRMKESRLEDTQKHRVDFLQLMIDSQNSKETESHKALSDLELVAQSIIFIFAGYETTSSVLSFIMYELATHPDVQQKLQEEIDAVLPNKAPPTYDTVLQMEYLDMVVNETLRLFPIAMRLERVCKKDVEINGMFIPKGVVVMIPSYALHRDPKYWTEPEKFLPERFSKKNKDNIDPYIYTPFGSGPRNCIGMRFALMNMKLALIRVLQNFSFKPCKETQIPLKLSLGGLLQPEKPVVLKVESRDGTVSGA

Question: For `CCCCCCCCCCCCCCCCCCOC[C@@H](COP(=O)([O-])OCC[N+](C)(C)C)OC`, which “activity, negative = inhibition” value is on record?
Answer: 3.29%

Question: Which AC50 does the source give for `COc1cccc(Cn2c(=O)c(-c3cc(F)cc(F)c3)nc3cnc(N4CCN(C)CC4)nc32)c1` here?
Answer: 25.1 µM (active)

Question: How did the activity, negative = inhibition turn out when `CCC1CCc2c(c3ccccc3[nH]c2=O)O1` (stereo not drawn) was run?
Answer: -20.1% [at 2.29 µM]

Question: Which AC50 does the source give for `CCC[C@@H]1C[C@@]1(CCC)C(NS(=O)(=O)c1cccc2cccnc12)c1ccc(Cl)cc1` (stereo partly drawn) here?
Answer: 0.794 µM (active)

Question: How did the “activity, negative = inhibition” value turn out when `FC(F)(F)c1ccccc1-c1nccc(N2CCNCC2)n1` was run?
Answer: -10.8%

Question: For `Cc1cccc(NC(=O)CC2Nc3cccc4cccc(c34)NC2=O)c1` (stereo not drawn), which AC50 is on record?
Answer: 2.51 µM (active)

Question: `c1ccc2c(NC3CCNCC3)nc(-c3ccoc3)nc2c1` was tested. Which “activity, negative = inhibition” value did it give?
Answer: -5.63%

Question: Which AC50 does the source give for `Cc1ccc(OCC(O)CNC(=O)c2ccccc2C(=O)O)cc1` (stereo not drawn) here?
Answer: 28.2 µM (active)

Question: With `CCC(C)NC(=O)Cn1cnc2sc(C)cc2c1=O` (stereo not drawn) as the molecule, how does the “activity, negative = inhibition” value read?
Answer: -19.8%

Question: `COCCn1c(=O)c(-c2cccc(C#N)c2)nc2cnc(N(C)C)nc21` was tested. Which “activity, negative = inhibition” value did it give?
Answer: -19.3%

Question: How did the “activity, negative = inhibition” value turn out when `CN[C@H](CC(=O)O)C(=O)O` was run?
Answer: 0.638%

Question: `COCCNc1ncnc2ccc(-c3ccccc3C(F)(F)F)cc12` was tested. Which AC50 did it give?
Answer: 15.8 µM (active)

Question: How did the “activity, negative = inhibition” value turn out when `Cc1ccc(C(=O)Nc2cc3c(oc2=O)CCCC3=O)cc1` was run?
Answer: -13.6%

Question: For `COc1ccc(-c2nc(-c3ccccc3)c(-c3cc([N+](=O)[O-])ccc3C)[nH]2)cc1O`, which AC50 is on record?
Answer: 5.01 µM (active)

Question: For `O=C(CNC(=O)c1ccco1)OCc1c(F)cccc1Cl`, which activity, negative = inhibition is on record?
Answer: -10.2% [at 2.29 µM]

Question: Which activity, negative = inhibition does the source give for `COC(=O)[C@H](C)NC(=O)C/C=C\[C@@H](C)[C@H]1C=C[C@H](O)[C@@H](CO)O1` here?
Answer: -25.2% [at 11.4 µM]

Question: With `N#Cc1c(-c2ccc(Cl)cc2)nc2n(c1=O)CCCS2` as the molecule, how does the “activity, negative = inhibition” value read?
Answer: -15.8%

Question: How did the activity, negative = inhibition turn out when `COc1ccc(C(=O)NC(CO)c2nnc(SCc3ccc(Cl)c(Cl)c3)n2C)cc1` (stereo not drawn) was run?
Answer: -5.47% [at 2.29 µM]

Question: Which AC50 does the source give for `CC(C)c1ccc(Cn2ccc3c4c(N)nc(NC5CC5)nc4ccc32)cc1` here?
Answer: 6.31 µM (active)

Question: With `O=C(Nc1cc(-c2nc3ccccc3s2)ccc1Cl)c1ccc2c(c1)OCO2` as the molecule, how does the AC50 read?
Answer: 2.24 µM (active)

Question: `COc1cccc(-c2nccc(NCc3ccc(OC)cc3OC)n2)c1` was tested. Which AC50 did it give?
Answer: 3.16 µM (active)

Question: Which AC50 does the source give for `COC(=O)C1(Cc2ccccc2)C=C2C(=C(C(C)C)C(=O)C2C)CN1` (stereo not drawn) here?
Answer: 7.94 µM (active)

Question: Which “activity, negative = inhibition” value does the source give for `COC(=O)C1=C(CSc2nncn2C)NC(=O)NC1c1ccc(F)cc1` (stereo not drawn) here?
Answer: -6.15%

Question: For `Nn1c(SCC(=O)N2CCOCC2)nnc1-c1ccccc1Cl`, which “activity, negative = inhibition” value is on record?
Answer: 14.8%

Question: How did the activity, negative = inhibition turn out when `COc1ccc(Cc2nnc(NC(=O)Cn3cnc4c3c(=O)n(C)c(=O)n4C)s2)cc1OC` was run?
Answer: 4.73% [at 2.29 µM]

Question: Which AC50 does the source give for `COc1cccc(-c2[nH]nc3c2C(c2ccsc2)C(C#N)=C(N)O3)c1` (stereo not drawn) here?
Answer: 7.08 µM (active)

Question: How did the AC50 turn out when `COC(=O)c1ccc(C23CC2(C(NP(=O)(c2ccccc2)c2ccccc2)c2ccccc2)C3)cc1` (stereo not drawn) was run?
Answer: 3.16 µM (active)

Question: `C[N+]1(C)CCc2cc(O)c(O)cc2[C@H]1Cc1ccc(O)c(O)c1` was tested. Which activity, negative = inhibition did it give?
Answer: -3.96% [at 11.4 µM]

Question: With `COc1ccc2[nH]c(=O)c(CN(CCc3ccccc3)C(C)=O)cc2c1` as the molecule, how does the AC50 read?
Answer: 17.8 µM (active)

Question: `CCOc1cc2[nH]c(=S)n(CCCC(=O)NCc3ccco3)c(=O)c2cc1OCC` was tested. Which AC50 did it give?
Answer: 3.98 µM (active)

Question: `COc1ccc(CNc2ncncc2-c2cccc(C#N)c2)c(OC)c1` was tested. Which AC50 did it give?
Answer: 0.316 µM (active)

Question: `CN(C)/N=N\c1nc[nH]c1C(N)=O` was tested. Which activity, negative = inhibition did it give?
Answer: -4.61% [at 25.6 µM]

Question: With `Cc1cccc(CNc2cc(-c3ccccc3Cl)ncn2)c1` as the molecule, how does the AC50 read?
Answer: 15.8 µM (active)

Question: For `O=C(NCC1COc2ccccc2O1)C1C2C=CC3(CN(Cc4cccs4)C(=O)C13)O2` (stereo not drawn), which activity, negative = inhibition is on record?
Answer: -13.1% [at 2.29 µM]

Question: Which AC50 does the source give for `CC(=O)Nc1ccc(Nc2ncc([N+](=O)[O-])c(Nc3ccc(NC(C)=O)cc3)n2)cc1` here?
Answer: 6.31 µM (active)

Question: `Cc1cc(C(=O)N/N=C/c2cccc([N+](=O)[O-])c2)c(C)o1` was tested. Which “activity, negative = inhibition” value did it give?
Answer: -17%

Question: `COc1ccccc1CN1CC[C@@]2(CCCN(C(=O)c3c(C)noc3C)C2)C1` was tested. Which AC50 did it give?
Answer: 1.58 µM (active)

Question: Which “activity, negative = inhibition” value does the source give for `Cc1cc(NC(=O)c2ccc(S(=O)(=O)N(C)C)cc2)n(-c2ccccn2)n1` here?
Answer: 8.07%

Question: Which activity, negative = inhibition does the source give for `CN(C(=S)Nc1ccccc1F)C1(c2ccccc2Cl)CCCCC1=O` (stereo not drawn) here?
Answer: -21.2% [at 2.29 µM]

Question: How did the AC50 turn out when `CC1(C)Cc2ccccc2C(NNC(=O)c2ccncc2)=N1` was run?
Answer: 8.91 µM (active)

Question: Which “activity, negative = inhibition” value does the source give for `O=C(O)c1cccnc1SCC(=O)N1CCCCCC1` here?
Answer: 4.51%

Question: How did the AC50 turn out when `Cn1c(O)c(C(C#N)=C2N=c3ccccc3=N2)c2ccccc21` was run?
Answer: 3.55 µM (active)

Question: Which “activity, negative = inhibition” value does the source give for `O=C(O)c1ccccc1Nc1ccccc1` here?
Answer: 10.2%

Question: With `CCOC(=O)N1CCN(S(=O)(=O)Cc2ccccc2)CC1` as the molecule, how does the “activity, negative = inhibition” value read?
Answer: -5.12%

Question: `Cc1ccc(/C=N\Nc2nc3ccc(Cl)cc3[nH]2)o1` was tested. Which AC50 did it give?
Answer: 8.91 µM (active)

Question: Which AC50 does the source give for `COC(=O)c1ccc(NC(=S)N2CCN(Cc3cccc(C)c3)CC2)cc1` here?
Answer: 12.6 µM (active)

Question: How did the “activity, negative = inhibition” value turn out when `CNC(=S)Nc1ccc(Nc2ccccc2)cc1` was run?
Answer: -26%

Question: With `Cc1ccc(CONC(=O)/N=C/N(C)C)cc1` as the molecule, how does the “activity, negative = inhibition” value read?
Answer: -12.6%
